Assay outcomes from PubChem.
IMPase cell inh – qHTS Assay for Identifying the Cell-Membrane Permeable IMPase Inhibitors; Inositol monophosphatase 1 (Rattus norvegicus), P97697; CHO-M1 cells, IP1 accumulation, HTRF TR-FRET ratio; inhibition (IP1 accumulation), % at 46.1 µM; 120,000 tested, under 10 active; active = well fitted curve in the direction sought with a large enough effect in the signal ratio, not every such curve was filed as active; inconclusive = small, poorly fitted or top-dose-only effect, or a change in a side signal; inactive = no such curve, though single readings can be large or run the other way; the % refers to the signal ratio;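 note: cells stimulated with carbachol in lithium chloride buffer; higher means more IMPase inhibition seen as more IP1 and lower FRET ratio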
Target sequence (P97697 whole entry, looked up): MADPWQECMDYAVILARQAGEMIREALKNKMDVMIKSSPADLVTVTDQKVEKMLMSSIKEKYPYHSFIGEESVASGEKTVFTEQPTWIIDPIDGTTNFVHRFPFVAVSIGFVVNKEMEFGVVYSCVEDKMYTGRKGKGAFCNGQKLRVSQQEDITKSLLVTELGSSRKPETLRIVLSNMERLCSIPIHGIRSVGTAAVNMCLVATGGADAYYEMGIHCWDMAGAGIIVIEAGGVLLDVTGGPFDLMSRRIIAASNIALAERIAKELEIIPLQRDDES
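Elevated IP1 in lysates lowers TR-FRET signal (665/620 ratio and 620 channel reported). Cells were CHO-M1, given carbachol (50 uM as added) plus 50mM LiCl, pH 7.4, 30 min, 37C; compounds titrated up to 46 uM; AC50 by Hill equation.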
PNC assembly inh – High Content Assay for Compounds that inhibit the Assembly of the Perinucleolar Compartment; PC3M PTB-GFP, PNC prevalence imaging, 16 h; active compounds read low; activity change (PNC), negative = inhibition, % at 10 µM; hit rate 3.1% among 140,000;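 active = readout at or below -70, meaning at least 70% loss of cells showing the perinucleolar compartment, a nuclear body marking cancer cells; inconclusive = readout between -30 and a set limit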
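Compounds are pinned in duplicate onto adhered PC3M cells stably expressing GFP-tagged PTB and incubated 16 h at 37 C. Cells are then fixed, nuclei stained with Hoechst, and PNC-positive cells counted.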
Lamin A splicing – qHTS Assay for Modulators of Lamin A Splicing. hit rate 0.01% among 200,000. HeLa LMNA splicing GFP/RFP minigene ratio, 48 h. Potency, µM (titrated, usually from 46.1 µM), usual class: inhibitors. AID 1487, 2009; active = well fitted inhibition curve with a large enough effect in the signal ratio, with a control signal flat, not every such curve was filed as active; inconclusive = small, poorly fitted or top-dose-only effect, or effect the other way, or a change in a side signal; the % refers to the signal ratio
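Read-out is the ratio of GFP to DsRed2 object intensity, acquired by 488 nm laser-scanning cytometry on HeLa lamin A-EGFP minigene reporter cells. Compound incubation 48 hrs at 37 °C in Opti-MEM with 2% FBS; DMSO 0.5% final.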
Each line names hits and unclear results; the compound was inactive in the other large screens. Many of the other results were omitted from the sample, so hits are more common in it than they were.

CCOC(=O)c1c(Nc2ccccc2N)cc(C)nc1C	PNC assembly inh -107
CCCCN1C(=O)CCC(C(=O)O)C1c1ccccc1 (stereo not given)	PNC assembly inh -102
CC1=C(C(=O)Nc2ccccc2)C(c2ccco2)C(C#N)=C(SCc2ccccc2)N1 (stereo not given)	PNC assembly inh inconclusive
CC12CCC(c3c1nc1ccccc1[n+]3[O-])C2(C)C (stereo not given)	none (no result: IMPase cell inh)
CCOC(=O)CSc1nc2c([nH]c3ccccc32)c(=O)n1-c1ccc(OCC)cc1	none (no result: IMPase cell inh, PNC assembly inh)
CCOCCCNS(=O)(=O)c1ccc2c(c1)CCN2C(=O)CC	PNC assembly inh -109.7
COc1ccc(C(=O)Nn2cc3c(c2-c2ccccc2)c(=O)n(C)c(=O)n3C)cc1	Lamin A splicing inconclusive
O=C(O)CCCCCN1C(=O)/C(=C\c2ccncc2)SC1=S	PNC assembly inh -89.6, Lamin A splicing inconclusive (no result: IMPase cell inh)
COC(=O)c1ccccc1NC(=O)c1ccccc1SC	none
Cc1ccc(NC(=O)COc2ccc(S(=O)(=O)N3CCOCC3)cc2)cc1	none
Cc1ccc(C)n1NC(=O)c1ccccc1	none
CCN1CCN(C(=O)N[C@H](C(=O)N[C@@H]2C(=O)N3C(C(=O)O)=C(CSc4nnnn4C)CS[C@@H]23)c2ccc(O)cc2)C(=O)C1=O	none (no result: PNC assembly inh)
CC1CCCCN1C(=O)CCS(=O)(=O)c1cc2c(cc1Cl)NC(=O)CO2 (stereo not given)	none (no result: IMPase cell inh, PNC assembly inh)
CC(=O)Nc1c(O)n(C)c2ccccc12	none
Cc1cnc(NC(=O)CSc2nnc(COc3c(C)cccc3C)o2)s1	PNC assembly inh -119.3
CCOC(=O)c1c(NC(=O)c2noc(C)c2[N+](=O)[O-])sc(C(C)=O)c1C	none (no result: IMPase cell inh, PNC assembly inh)
Cc1cccc(C)c1Nc1nc2ccccc2nc1NS(=O)(=O)c1ccccc1	none (no result: PNC assembly inh, Lamin A splicing)
O=C(Cn1cnc2sc(-c3ccccc3)cc2c1=O)NCc1ccco1	PNC assembly inh -90, Lamin A splicing inconclusive
COc1ccc(NS(=O)(=O)c2cc(OC)ccc2NC(=O)c2cc(C)oc2C)cc1	PNC assembly inh -100.4, Lamin A splicing inconclusive
CCOC(=O)c1c(C)nc2ccccc2c1C	PNC assembly inh inconclusive
COc1cc(/C=N/NC(N)=S)ccc1OCC(=O)Nc1ccc(C)c(C)c1	Lamin A splicing inconclusive
COc1cc(C(=O)N2CCN(CCc3ccccn3)CC2)cc(OC)c1OC	none (no result: IMPase cell inh, PNC assembly inh)
CCCCN(C)C(=O)C1CCC(=O)N(c2cc(OC)c(OC)c(OC)c2)C1c1ccc(OC)cc1 (stereo not given)	PNC assembly inh -100
Cc1ccc(-c2nn(CC(=O)NCCN3CCOCC3)c(=O)c3ccccc23)cc1	none
COc1ccc(-c2cc3nc(-c4ccc(C)cc4)cc(C(F)(F)F)n3n2)cc1	none (no result: PNC assembly inh, Lamin A splicing)
CCCN1CCN(CCCNC(=O)Cn2c(-c3cccs3)cc3ccccc32)CC1	none (no result: IMPase cell inh, PNC assembly inh)
Cc1cccc(OCC(=O)Nc2ccc(S(=O)(=O)N3CCCC3)cc2)c1	PNC assembly inh -99.0, Lamin A splicing inconclusive
Cc1ccc(-n2c(=O)c3sccc3n(Cc3cc(=O)n4cc(Cl)ccc4n3)c2=O)cc1F	PNC assembly inh -83
CC1CCN(CC[C@@H]2CCCN2S(=O)(=O)c2cccc(O)c2)CC1	none (no result: PNC assembly inh, Lamin A splicing)
CC(=O)N1c2ccc(S(=O)(=O)Nc3ccc(Cl)cc3C)cc2CC1C (stereo not given)	none (no result: IMPase cell inh, PNC assembly inh)
Cc1nn(-c2ccc(N3CCCCC3)nn2)c(C)c1CCC(=O)NCc1ccccc1	none (no result: IMPase cell inh, PNC assembly inh)
Cc1ccc(S(=O)(=O)CCC(=O)Nc2ccc(OC(F)(F)F)cc2)cc1	none (no result: IMPase cell inh, PNC assembly inh)
COc1ccc(NC(=O)c2cc(-c3ccccc3)oc2C)cc1	PNC assembly inh inconclusive (no result: IMPase cell inh)
COC(=O)C1=C(C)NC(C)=C(C(=O)OC)C1c1cc2ccc(C)cc2[nH]c1=O	none
COC(=O)C1(O)CC(CC(C)C)=NN1C(=O)c1ccccc1 (stereo not given)	PNC assembly inh -124
COc1ccc(-c2c3c(=O)n(C)c(=O)n(C)c3cn2-c2ccccc2)cc1	PNC assembly inh -91
CCn1cc(C(=O)O)c(=O)c2cc(F)c(N3CCN[C@@H](C)C3)c(F)c21	none (no result: PNC assembly inh)
Cc1ccc(O)c(NC(=O)CCCC(=O)O)c1	PNC assembly inh -101.0
CCOc1ccccc1C1C(C#N)=C(N)Oc2cc(N)ccc21 (stereo not given)	PNC assembly inh inconclusive
CC1Oc2ccccc2N(CC(=O)N(Cc2ccccc2)Cc2ccccn2)C1=O (stereo not given)	PNC assembly inh inconclusive
O=C(c1ccc(Cn2cc(Cl)cn2)o1)N1CCN(Cc2ccc3c(c2)OCO3)CC1	PNC assembly inh -107, Lamin A splicing inconclusive
COc1ccc(S(=O)(=O)Nc2ccccc2C)cc1	PNC assembly inh inconclusive
O=C(CSCc1ccc([N+](=O)[O-])cc1)Nc1ccccc1C(=O)O	none (no result: IMPase cell inh, PNC assembly inh)
O=C(O)c1ccccc1C(=O)N(Cc1ccccc1)Cc1ccccc1	none
CC(=O)Nc1ccc(S(=O)(=O)NC2=C(N3CCN(c4ccc(F)cc4)CC3)C(=O)c3ccccc3C2=O)cc1	Lamin A splicing 11µM
Cc1cccc(C)c1OCc1nnc2c3cnn(C)c3ncn12	none
Cc1ccc(N2CC(C(=O)NCCS(=O)(=O)N3CCN(c4ccccc4F)CC3)CC2=O)cc1 (stereo not given)	none (no result: IMPase cell inh, PNC assembly inh)
Cc1ccc(NC(=O)/C=C/c2ccc([N+](=O)[O-])s2)c(C)c1	PNC assembly inh -97.5, Lamin A splicing inconclusive
Cc1ccc(C)c(NC(=O)CNS(=O)(=O)c2ccccc2)c1	PNC assembly inh -80
Nc1ccccc1C(=O)N(Cc1ccccc1)Cc1ccccc1	PNC assembly inh -100.0
CCCCCCn1c(CN2CCN(C(=O)c3ccco3)CC2)nc2c1c(=O)n(C)c(=O)n2C	IMPase cell inh inconclusive, PNC assembly inh -121.7
CCN(CC)c1ccc(NC(=O)CN2CCN(S(=O)(=O)c3ccc(C(C)C)cc3)CC2)cc1	none (no result: IMPase cell inh, PNC assembly inh)
CC1CC1c1ccc(/C=C(\C#N)C(=O)Nc2ccc(Cl)cc2)o1 (stereo not given)	PNC assembly inh -125, Lamin A splicing inconclusive (no result: IMPase cell inh)
COc1ccc(-c2cn3nc(N4CCC(C(=O)Nc5ccc(C)cc5)CC4)sc3n2)cc1	none (no result: IMPase cell inh, PNC assembly inh)
CCOc1cc(N2CCOCC2)c(OCC)cc1NC(=O)Cc1ccc(OC)c(OC)c1	PNC assembly inh -124.1, Lamin A splicing inconclusive
Cc1cnc(CN(C)Cc2nc(Cc3cccc(C(F)(F)F)c3)no2)[nH]1	none (no result: IMPase cell inh, PNC assembly inh)
CCOC(=O)C1=C(C)NC(C)=C(C(=O)OCC)C1c1cc2ccc(C)cc2[nH]c1=O	PNC assembly inh -111
CC(C)(C)NC(=O)[C@@H]1C[C@H]2CCCC[C@@H]2CN1C[C@H](O)[C@H](Cc1ccccc1)NC(=O)[C@@H](CC(N)=O)NC(=O)c1ccc2ccccc2n1	Lamin A splicing inconclusive (no result: PNC assembly inh)
COc1ccc(NC(=O)/C(C#N)=C/c2ccc(C)o2)cc1	none (no result: PNC assembly inh, Lamin A splicing)
O=C(N/N=C/c1ccc2c(c1)OCO2)c1cc(-c2ccc(F)cc2)nc2ccccc12	PNC assembly inh -96, Lamin A splicing inconclusive (no result: IMPase cell inh)
O=C(CN1C(=O)C2(SCC(=O)N2c2ccc(F)c(F)c2)c2ccccc21)Nc1ccccc1F (stereo not given)	none (no result: IMPase cell inh, PNC assembly inh)
CCOC(=O)Nc1cc(C)ccc1OC	none
O=C(CCC1CCCC1)Nc1cccc(Cc2ccncc2)c1	none (no result: IMPase cell inh, PNC assembly inh)
CC(C)CCN1C(=O)N(c2ccccc2)C(=O)C1CC(=O)Nc1ccc(Cl)cc1 (stereo not given)	none (no result: IMPase cell inh, PNC assembly inh)
CC1=C(C(=O)Nc2ccccc2)C(c2ccco2)C(C#N)=C(SCC(=O)Nc2cccc(C)c2C)N1 (stereo not given)	PNC assembly inh -82.4
COc1ccc(N2CCN(Cc3nc4c(c(=O)n(C)c(=O)n4C)n3CC(C)=O)CC2)cc1	none
COc1ccc(-c2nc3scc(CCNS(=O)(=O)c4ccc(C)cc4)n3n2)cc1	none (no result: IMPase cell inh, PNC assembly inh)
Cc1ccc(C(=O)Nc2cccc(-c3cnc4ccccc4n3)c2)cc1	none
Cc1ccc(NC(=O)CCCC(=O)O)c(Br)c1	none
